KB-V1 MDR tox = KB-V1 MDR subline cytotoxicity; KB-V1 MDR cells viability, CellTiter-Glo, 72 h; Potency, µM (titrated, usually from 46.1 µM), most hits filed as cytotoxic; 400,000 tested, 3.4% active; AID 1347076; note: % is set by controls: 0 for no effect and ±100 for the full control effect; nearly all actives have a fitted effect of over 60% in size
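Cytotoxicity via CellTiter-Glo luminescence after 72 h compound exposure at 37 degrees C. Cells: drug-selected KB-V1 line, DMEM phenol-red free plus 10% FBS. Compounds tested at multiple concentrations; normalized data fitted to concentration-effect curves.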
MCF10A rerep = inducers of DNA re-replication in MCF 10A breast cells | MCF 10A DNA re-replication, Hoechst nuclear intensity, 48 h | Potency, µM (series often up to 46.1 µM), inactives show at the highest dose activity, positive = re-replication, hits mostly activators | 350,000 tested, 2.9% active | AID 624296; note: % of control where 0% means no effect; nearly all actives have a fitted effect of over 50% in size
Gal4-VP16 FLuc = Gal4-VP16 reporter inhibition counter-screen; Drosophila S2 Gal4-VP16 UAS-luciferase, luminescence, 20 h; Potency, µM (titrated, usually from 53.6 µM), for the others: top-dose activity, negative = inhibition, actives largely listed as inhibitors; 310,000 tested, 3.5% active; AID 2546;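 note: Gal4-VP16 expression switched on by copper sulfate through the metallothionein promoter; % is set by controls: 0 for no effect and ±100 for the full control effect; nearly all actives have a fitted effect of over 50% in size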
RORgamma inh = blocks mouse ROR gamma transcriptional activity; P51450; Drosophila S2 Gal4-RORgamma UAS-luciferase reporter, 20 h; Potency, µM (titrated, usually from 53.6 µM), for inactives: at the highest dose activity change, negative = inhibition, hits mostly inhibitors; 310,000 tested, 5.4% active; AID 2551; note: % is set by controls: 0 for no effect and ±100 for the full control effect; nearly all actives have a fitted effect of over 60% in size
Target sequence (P51450 whole entry, looked up, the tested form may be a part): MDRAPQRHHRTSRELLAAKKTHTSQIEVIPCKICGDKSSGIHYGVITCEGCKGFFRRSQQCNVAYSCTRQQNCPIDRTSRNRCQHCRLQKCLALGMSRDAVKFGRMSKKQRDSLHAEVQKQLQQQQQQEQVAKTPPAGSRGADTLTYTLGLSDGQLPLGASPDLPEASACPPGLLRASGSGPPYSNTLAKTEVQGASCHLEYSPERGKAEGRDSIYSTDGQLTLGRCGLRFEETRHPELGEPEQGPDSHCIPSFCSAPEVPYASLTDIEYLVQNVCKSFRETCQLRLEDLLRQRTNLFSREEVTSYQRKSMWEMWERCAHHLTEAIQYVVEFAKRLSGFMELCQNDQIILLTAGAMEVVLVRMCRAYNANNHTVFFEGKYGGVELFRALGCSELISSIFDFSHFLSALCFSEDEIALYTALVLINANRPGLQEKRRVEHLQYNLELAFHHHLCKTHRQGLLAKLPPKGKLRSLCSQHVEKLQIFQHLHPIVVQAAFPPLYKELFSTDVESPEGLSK
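A Gal4/UAS one-hybrid system in insect cells: metallothionein-promoter Gal4–ROR gamma fusion plus Photinus luciferase reporter. Copper sulfate 700 uM final, 20 hr ambient incubation, luminescent detection after 10 min with reagent.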
SW480 rerep = DNA re-replication induction in SW480 cells. SW480 DNA re-replication, Hoechst DNA content imaging, 48 h. Potency, µM (top dose mostly 46.1 µM), without a hit: top-dose re-replication activation, hits mostly activators. 340,000 tested, 1.8% active. AID 624297; note: % of control where 0% means no effect; nearly all actives have a fitted effect of over 55% in size
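Per well, 250 cells were exposed to pinned compound for 48 hr. Nuclear DNA was visualised with Hoechst (40 min, 37 C) and total object intensity recorded by fluorescence scanning.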
KB-3-1 cytotox = kills parental KB-3-1 adenocarcinoma cells; AID 1347075; Potency, µM (titrated, usually from 46.1 µM), most hits filed as cytotoxic; KB-3-1 viability, CellTiter-Glo ATP luminescence, 72 h; 400,000 tested, 1.4% active; note: % is set by controls: 0 for no effect and ±100 for the full control effect; nearly all actives have a fitted effect of over 60% in size
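Luminescent ATP read-out (CellTiter-Glo) measures survival of drug-naive KB-3-1 cells after 72 h compound exposure at 37 °C. Titration series was screened from lowest to highest concentration, with DMSO vehicle plates as background controls.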
An asterisk follows results filed as active; i = inactive; ? = inconclusive; / = no result shown; [ ] = dose if it differs, or a comment. In the library only some 10% were active in any assay of this set; here they are far more common. Calls come from the whole dose curve; as a rule, active = well fitted curve in the direction sought with a large enough effect; inconclusive = small, poorly fitted or top-dose-only effect, or another doubt; inactive = no such curve, though single readings can be large; an effect the other way counts as inactive or inconclusive. Potency is the fitted concentration of half-maximal effect.

SMILES | KB-V1 MDR tox | MCF10A rerep | Gal4-VP16 FLuc | RORgamma inh | SW480 rerep | KB-3-1 cytotox
O=C(NCCN1CCOCC1)C1CCN(c2ncnc3c2sc2cccc(F)c23)CC1 | i | 0% | 14µM* | 2% | -11% | i
CCOC(=O)C1CCN(CC(C)(C)NS(=O)(=O)c2ccc(C)cc2)CC1 | i | 0% | 0% | -27% | -5% | i
Brc1ccc(-c2nc3c4ccccc4ccn3c2Cc2ccccc2)cc1 | i | / | / | / | / | i
O=C(NNC(=S)Nc1ccc(F)cc1)c1ccccc1OC(F)F | ? | 2% | 1% | 2.8µM* | -11% | i
CCOC(=O)C1=C(CN2CCN(C(=O)c3ccco3)CC2)NC(=O)NC1c1ccccc1 (stereo not given) | i | -1% | 10% | 2% | -19% | i
COC(=O)c1c(NC(=O)CCS(=O)(=O)c2ccccc2)sc2c1CCN(C)C2 | / | ? | 2% | -25% | ? | /
O=C(N/N=C/c1cccc(O)c1)c1cc(-c2ccccc2)nc2ccccc12 | i | 7% | -8% | 22% | -1% | i
CC(C)OCCCNc1ncnc2c1cnn2-c1ccccc1 | 15µM* | 22% | ? | ? | 5% | i
OC1C2COC(O2)[C@H](O)C1O (stereo not given in full) | / | / | -2% | 3% | / | /
CCCc1nnc(NC(=O)CCC(=O)Nc2ccc(Cl)cc2)s1 | i | 1% | 0% | -3% | -3% | i
Cc1nn(-c2ccccc2)c(C)c1C(=O)OCC(O)=C(C#N)c1nc2ccccc2[nH]1 | i | 18µM* | / | / | ? | i
COc1cc2c(cc1OC)CN(C(=S)NC(=O)c1ccccc1)CC2 | i | 1% | 3.2µM* | 5.6µM* | 1% | i
COc1cc(/C=C2\SC(=Nc3ccccc3OC)NC2=O)ccc1O | ? | 8.2µM* | 1% | 14% | 21µM* | 18µM*
COc1ccc(/C=N/N=C2/NC(=O)C(CC(=O)O)S2)cc1OS(=O)(=O)c1ccccc1 (stereo not given) | i | -18% | 1% | 0% | -4% | i
COc1cccc(NC(=O)Cn2cnc3c(nc4n3CCCCC4)c2=O)c1 | i | / | / | / | / | i
Cc1ccc(-n2nc(C(=O)N3CCCCC3)c(=O)n(C)c2=O)cc1 | i | / | / | / | / | i
COc1ccccc1NC(=O)Cn1nnc(-c2ccccc2NS(=O)(=O)c2ccccc2)n1 | 5.8µM* | 7% | ? | 42% | ? | ?
CC(C)OC(=O)c1cc2c(ccn2C)n1CC(=O)N(Cc1ccccc1)c1ccc(F)cc1 | i | 6.5µM* | ? | 6% | ? | i
Cc1c(CCC(=O)O)c(=O)oc2cc3oc4c(c3cc12)CCCC4 | i | -2% | ? | ? | -6% | i
O=c1c2cc3c(nc2[nH]c(=S)n1-c1ccccc1)CCCC3 | i | 0% | ? | 2.5µM* | -4% | i
O=c1c(NCCc2ccc(Cl)cc2)nccn1-c1ccccc1 | i | / | / | / | / | i
S=c1[nH]c2ccccc2o1 | i | -3% | -18%[10 µM] | 28µM* | 7% | i
N#Cc1ccc(-c2ccccc2)nc1SCC(=O)c1cccc(Cl)c1 | i | 14µM* | ? | ? | 0% | i
COc1cc(C2c3cc4c(cc3CC3COC(=O)N32)OCO4)cc(OC)c1OC (stereo not given) | 2.1µM* | 1.3µM* | / | / | 1.2µM* | 0.73µM*
CN1CCN(c2ccc(NC(=O)COc3ccccc3Cl)cc2)CC1 | i | ? | 17% | 24% | -1% | i
SMILES | KB-V1 MDR tox | MCF10A rerep | Gal4-VP16 FLuc | RORgamma inh | SW480 rerep | KB-3-1 cytotox
O=C(Nc1cc(C(F)(F)F)ccc1N1CCOCC1)c1ccco1 | i | -4% | 1% | 43% | 0% | i
Cc1sc(N/N=C/c2cccnc2)nc1-c1ccccc1 | 12µM* | ? | -6% | 33% | ? | ?
O=C(Nc1ccc(OC(=O)c2ccccc2)c(-c2nc3ccccc3s2)c1)c1ccccc1 | i | 21µM* | 9% | -17% | ? | i
CCOc1ccc(N2C(=O)CC(SCc3nc4ccccc4[nH]3)C2=O)cc1 (stereo not given) | ? | -4% | ? | 11µM* | 1% | i
O=C(COc1ccc(F)cc1)c1c(O)cc(O)cc1O | i | -3% | ? | 2µM* | -1% | i
Cc1ccc(N(Cc2cc3cc(C)ccc3[nH]c2=O)S(=O)(=O)c2ccccc2)cc1 | ? | ? | -4% | 16% | 18µM* | ?
O=C(NCc1ccccc1)c1ccc2c(c1)nc1n2CCOC1 | i | / | / | / | / | i
CCOC(=O)c1c(/N=C/N(C)C)sc(C=O)c1-c1ccccc1 | i | 9% | 1% | -19% | -1% | i
COc1ccccc1C(=O)NNC1CC(=O)N(c2ccc3c(c2)OCCO3)C1=O (stereo not given) | i | -11% | 2% | -2% | -6% | i
CC[C@H](C)[C@H](NC(=O)[C@H](CCC(=O)O)NC(=O)CNC(=O)[C@H](CCCCN)NC(=O)[C@H](CCC(=O)O)NC(=O)[C@H](CCSC)NC(=O)[C@H](CCSC)NC(=O)[C@H](CCSC)NC(=O)[C@H](CCC(=O)O)NC(=O)CNC(=O)[C@H](CO)NC(=O)[C@H](CO)NC(=O)[C@H](CO)NC(=O)[C@@H](N)CC(N)=O)C(=O)N[C@@H](CCCCN)C(=O)O | / | / | 7% | 3% | / | /
COC(=O)c1c(NC(=O)C(C)C)sc2c1C(C(=O)OC)CC2 (stereo not given) | 13µM* | -3% | 8% | ? | -3% | ?
FC(F)Oc1ccccc1NC(=S)Nc1cccnc1 | i | -21% | -27% | -4% | -3% | i
Cc1ccc(-c2noc(-c3ccc(NCc4ccco4)c([N+](=O)[O-])c3)n2)cc1 | i | / | / | / | / | i
COc1ccc(-n2c(=O)c3c(c4cc(OC)ccc4n3C)n(Cc3cccc(OC)c3)c2=O)cc1 | i | / | / | / | / | i
CCN(CC)C(=O)COn1c(SCC(=O)N(CC)CC)nc2ccccc2c1=O | 16µM* | -1% | 0% | -6% | -8% | i
O=C(CSc1nccn(-c2ccc(Br)cc2)c1=O)NCc1ccccc1 | 13µM* | 19% | / | / | -3% | i
O=C(COC(=O)C12CC3CC(CC(Br)(C3)C1)C2)NCc1ccco1 | i | / | / | / | / | ?
O=C(O)CC(NC(=S)NCc1ccccc1)C(=O)O (stereo not given) | i | 16% | 11µM* | 16µM* | -3% | i
Cc1ccc(Cn2cnc3nc4c(cc3c2=O)CCCC4)cc1 | i | / | / | / | / | i
COc1ccc(C(=O)c2oc3ccc(OC)cc3c2N)cc1 | i | 26µM* | -1% | ? | 6% | i
COc1ccc(-n2nnnc2/C=C\Nc2ccccc2C(=O)c2ccccc2)cc1 | 4.6µM* | 26% | -14% | 1% | 10µM* | 5.8µM*
